Activity calls are given as the source filed them.

Experiment [1] is described as follows: small molecules captured by biotinylated probe aFSTL3 – biochemical, small-molecule microarray, fluorescence 635/667, stem cell growth factor project, primary screen (AID 1064).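 Also: measures binding of the biotinylated anti-FSTL3 antibody to printed compounds.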 The conditions noted are these: higher = more signal.
Experiment [2] is described as follows: binders from COS7 lysate, DM2A8 probe, primary screen, torsin A project, cell lysate, small-molecule microarray, fluorescence 635/667 (AID 1065). To be noted: higher = more signal, COS7 lysate expressing mutant human TOR1A.
Experiment [3] in a line: small molecules captured by biotinylated probe aFGF2 – biochemical, small-molecule microarray, fluorescence 635/667, stem cell growth factor project, primary screen (AID 1067).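 Also: measures binding of biotinylated aFGF2 protein to printed compounds on slides; z-score merges feature fluorescence and signal-to-noise across triplicate slides.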 The conditions noted are these: higher = more signal.
Experiment [4] can be described thus: small molecules captured by biotinylated probe aFGF10 – biochemical, small-molecule microarray, fluorescence 635/667, stem cell growth factor project, primary screen (AID 1071).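 Also: score merges 667 nm spot intensity and signal to noise from triplicate slides.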 The conditions noted are these: higher = more signal.
Experiment [5] deals with Neurogenic locus notch homolog protein 2 (Homo sapiens) (UniProt Q04721). Kind of experiment: small molecules binding Notch2 protein – biochemical, small-molecule microarray, 635 nm fluorescence, stem cell growth factors, primary screen (AID 1073). To be noted: higher = more signal.
Neurogenic locus notch homolog protein 2 (Homo sapiens), sequence (Q04721 whole entry, looked up, canonical isoform): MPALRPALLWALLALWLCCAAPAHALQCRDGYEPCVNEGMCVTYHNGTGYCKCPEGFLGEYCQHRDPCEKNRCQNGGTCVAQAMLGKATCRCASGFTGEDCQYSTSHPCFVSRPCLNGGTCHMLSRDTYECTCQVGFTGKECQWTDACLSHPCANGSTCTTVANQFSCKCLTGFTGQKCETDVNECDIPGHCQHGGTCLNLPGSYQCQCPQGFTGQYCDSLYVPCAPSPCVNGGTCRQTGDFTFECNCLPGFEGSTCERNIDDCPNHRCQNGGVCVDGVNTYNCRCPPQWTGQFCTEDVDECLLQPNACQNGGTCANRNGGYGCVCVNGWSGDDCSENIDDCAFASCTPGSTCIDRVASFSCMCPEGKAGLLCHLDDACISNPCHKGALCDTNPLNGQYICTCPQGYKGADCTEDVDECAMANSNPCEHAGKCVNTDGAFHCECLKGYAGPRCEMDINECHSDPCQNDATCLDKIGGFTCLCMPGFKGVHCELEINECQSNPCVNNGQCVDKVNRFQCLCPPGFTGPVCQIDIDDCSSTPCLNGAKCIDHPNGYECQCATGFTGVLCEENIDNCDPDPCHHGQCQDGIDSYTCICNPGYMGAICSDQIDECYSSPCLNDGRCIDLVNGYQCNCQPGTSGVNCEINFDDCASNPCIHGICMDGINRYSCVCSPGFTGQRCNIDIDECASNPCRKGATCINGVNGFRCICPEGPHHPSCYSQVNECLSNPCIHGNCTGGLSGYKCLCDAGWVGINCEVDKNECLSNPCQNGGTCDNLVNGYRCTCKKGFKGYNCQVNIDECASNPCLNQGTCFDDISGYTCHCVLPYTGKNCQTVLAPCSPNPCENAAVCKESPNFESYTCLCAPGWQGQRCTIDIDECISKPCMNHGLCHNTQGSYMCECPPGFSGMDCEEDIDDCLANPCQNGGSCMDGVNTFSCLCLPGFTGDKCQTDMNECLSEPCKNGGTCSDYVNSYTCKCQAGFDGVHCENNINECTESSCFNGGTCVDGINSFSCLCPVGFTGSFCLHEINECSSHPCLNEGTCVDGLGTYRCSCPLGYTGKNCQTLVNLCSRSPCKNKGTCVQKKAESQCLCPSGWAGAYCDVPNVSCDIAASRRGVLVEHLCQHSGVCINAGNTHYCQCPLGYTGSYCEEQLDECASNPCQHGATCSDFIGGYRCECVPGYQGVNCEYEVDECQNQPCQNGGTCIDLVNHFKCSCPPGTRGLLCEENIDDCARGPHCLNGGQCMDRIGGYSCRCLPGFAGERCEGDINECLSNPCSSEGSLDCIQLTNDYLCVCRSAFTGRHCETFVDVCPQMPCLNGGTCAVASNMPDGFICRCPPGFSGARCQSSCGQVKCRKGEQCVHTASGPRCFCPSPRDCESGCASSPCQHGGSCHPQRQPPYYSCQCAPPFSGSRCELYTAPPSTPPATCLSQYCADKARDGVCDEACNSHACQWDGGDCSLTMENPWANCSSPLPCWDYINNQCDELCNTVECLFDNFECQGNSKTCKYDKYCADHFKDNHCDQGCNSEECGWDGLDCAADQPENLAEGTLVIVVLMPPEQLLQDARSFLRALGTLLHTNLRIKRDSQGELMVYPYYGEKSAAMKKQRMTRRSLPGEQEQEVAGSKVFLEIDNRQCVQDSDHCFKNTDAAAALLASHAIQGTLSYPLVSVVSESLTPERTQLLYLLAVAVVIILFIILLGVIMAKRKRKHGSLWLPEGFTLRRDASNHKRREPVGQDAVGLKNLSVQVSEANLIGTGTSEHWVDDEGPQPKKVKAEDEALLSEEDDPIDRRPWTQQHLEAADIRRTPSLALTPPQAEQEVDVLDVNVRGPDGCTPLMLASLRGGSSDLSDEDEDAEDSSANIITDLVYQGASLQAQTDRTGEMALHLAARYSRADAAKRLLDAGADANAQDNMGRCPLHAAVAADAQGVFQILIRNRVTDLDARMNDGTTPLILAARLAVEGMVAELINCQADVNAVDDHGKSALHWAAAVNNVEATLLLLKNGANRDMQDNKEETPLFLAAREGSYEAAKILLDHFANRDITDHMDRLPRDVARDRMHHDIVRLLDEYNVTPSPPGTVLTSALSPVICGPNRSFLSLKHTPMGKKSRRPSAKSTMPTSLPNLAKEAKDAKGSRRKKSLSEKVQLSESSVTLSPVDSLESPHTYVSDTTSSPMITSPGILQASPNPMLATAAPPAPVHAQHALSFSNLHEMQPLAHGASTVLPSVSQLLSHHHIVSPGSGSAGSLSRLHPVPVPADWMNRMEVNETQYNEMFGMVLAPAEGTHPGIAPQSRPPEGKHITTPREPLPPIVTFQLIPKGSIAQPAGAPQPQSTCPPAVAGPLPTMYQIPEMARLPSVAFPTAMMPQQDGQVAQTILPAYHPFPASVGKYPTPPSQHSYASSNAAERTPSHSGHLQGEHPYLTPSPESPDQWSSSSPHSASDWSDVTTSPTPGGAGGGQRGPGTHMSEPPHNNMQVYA
Experiment [6] deals with Pro-neuregulin-1, membrane-bound isoform (Homo sapiens) (UniProt Q02297). The experiment is described as follows: small molecules binding neuregulin-1 protein – biochemical, small-molecule microarray, fluorescence 635/667, psychiatric disease protein project, primary screen (AID 1075).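 Also: score combines 667 nm spot fluorescence with signal to noise.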 To be noted: NRG1 binding, 635 nm fluorescence, higher = more signal.
Pro-neuregulin-1, membrane-bound isoform (Homo sapiens), sequence (Q02297 whole entry, looked up, the tested form may be a part, canonical isoform): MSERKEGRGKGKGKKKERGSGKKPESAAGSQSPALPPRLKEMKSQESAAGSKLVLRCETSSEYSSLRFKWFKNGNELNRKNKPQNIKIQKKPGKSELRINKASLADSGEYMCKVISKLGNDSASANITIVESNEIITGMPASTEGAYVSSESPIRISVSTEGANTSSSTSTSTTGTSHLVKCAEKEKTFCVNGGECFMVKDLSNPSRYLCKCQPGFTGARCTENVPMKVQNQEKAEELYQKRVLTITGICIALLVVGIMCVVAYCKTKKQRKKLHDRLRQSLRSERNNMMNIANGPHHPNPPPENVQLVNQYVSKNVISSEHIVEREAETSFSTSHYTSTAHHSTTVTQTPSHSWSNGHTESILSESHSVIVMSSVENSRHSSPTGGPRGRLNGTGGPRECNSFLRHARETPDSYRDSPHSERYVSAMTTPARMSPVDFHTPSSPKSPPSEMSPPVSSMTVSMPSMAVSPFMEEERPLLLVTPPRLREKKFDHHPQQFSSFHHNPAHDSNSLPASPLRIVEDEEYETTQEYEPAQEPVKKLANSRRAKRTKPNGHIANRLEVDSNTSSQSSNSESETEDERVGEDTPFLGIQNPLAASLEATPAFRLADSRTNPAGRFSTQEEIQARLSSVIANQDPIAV
Experiment [7] relates to Neuregulin-1 EGF-like domain. Kind of experiment: small molecules binding NRG1 EGF domain – biochemical, small-molecule microarray, 635 nm fluorescence, primary screen (AID 1081).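 Also: binding of the protein to compounds printed on small-molecule microarray slides.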 To be noted: higher = more signal.
The nature of experiment [8]: FRG1 expression reporter modulators in myotubes – cell-based, C2C12 myotubes, firefly/Renilla luciferase, luminescence, FRG1 inhibition for FSHD, primary screen (AID 1084). To be noted: FRG1 promoter luciferase, higher = more signal, called active from +8 up or from −8 down.
A short description of experiment [9]: small molecules captured by biotinylated probe aFST – biochemical, small-molecule microarray, fluorescence 635/667, stem cell growth factor project, primary screen (AID 1086).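 Also: score merges 667 nm fluorescence with signal-to-noise of each printed compound spot.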 The conditions noted are these: higher = more signal.
Experiment [10] is described as follows: binders of probe aHhip on microarray, primary screen, stem cell growth factor project, biochemical, small-molecule microarray, fluorescence 635/667 (AID 1087).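 Also: score merges spot fluorescence at 667nm with spot signal to noise ratio.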 The conditions noted are these: higher = more signal.

In the case of `COC(=O)c1c(CC[C@@H](CO)NC(=O)N[C@@H](C)Cn2cc(-c3ccccn3)nn2)oc(C(C)=O)c1C(=O)OC`, the composite z-score in experiment [1] was -0.291; in [2], 0.334; in experiment [3] it was -0.076; in experiment [4], 0.384; in experiment [5] it was -0.127; in experiment [6], 1.66. In addition, the composite z-score was 1.29 in experiment [7], -0.205 in [9] and -0.0237 in experiment [10]. Further, the z-score in [8] was 0.224 (inactive).
For `O=C1CS(=O)(=O)C(c2cccc([N+](=O)[O-])c2)N1c1ccccc1` (stereo not given), the composite z-score in experiment [1] worked out at 0.63; in experiment [2] it was 1.79; in experiment [3], 0.467; in experiment [4], 0.446; in experiment [5] it was 0.936; in [6] it was 1.66. Also, the composite z-score was 1.19 in experiment [7], 0.822 in [9] and 1.56 in experiment [10]. Moreover, the z-score in experiment [8] was -0.997 (inactive).
Consider `COCCOC(=O)N1C(=O)[C@@]2(c3cc(C#CC4=CCCCC4)ccc31)[C@H](C(=O)Nc1nc3ccccc3s1)[C@H]1C(=O)O[C@H](c3ccccc3)[C@H](c3ccccc3)N1[C@@H]2c1ccc(O)cc1`, for which the composite z-score in [1] is -0.528; in experiment [2] it was 1.39; in [3], 0.0156; in experiment [4], 0.176; in experiment [5] it was 0.992; in experiment [6], 1.15. In addition, the composite z-score in experiment [7] stood at 1.03; in experiment [9], 1.13; in experiment [10], 0.103. For the same compound, in experiment [8], the z-score is 0.0402 (inactive).
Take `COc1ccc(CCNC(=O)[C@@H]2c3ccccc3C(=O)N(C3CCCCC3)[C@H]2c2ccc(CO)cc2)cc1`: the composite z-score in experiment [1] turned out to be 0.0003; in [2], 1.3; in experiment [3], 0.104; in [4], 0.329; in experiment [5], 0.785; in experiment [6], 1.05. Moreover, the values for the composite z-score in [7], in experiment [9] and in [10] were 1.24, 0.246 and -0.0645, respectively. The z-score in experiment [8] is -0.335 (inactive).
Take `COCC(=C=CC[C@H](O)c1ccc(OCCO)cc1)CCO`: the composite z-score in experiment [1] is -0.144; in [2], 1.12; in experiment [3] it was -0.161; in [4], 0.592; in experiment [5] it was 0.124; in [6] it was 1.64. Also, the composite z-score was 1.42 in [7], 0.0418 in [9] and -0.0618 in [10]. In addition, the z-score in [8] is 0.461 (inactive).
For the compound `C=CC[C@@H](OC(=O)Nc1ccc(SC)cc1)c1ccc(O)c(F)c1`, the composite z-score was 0.401 in experiment [1]; 0.601 in experiment [2]; -0.0729 in experiment [3]; 0.165 in [4]; -0.131 in experiment [5]; 1.7 in experiment [6]. For the same compound, the figures for the composite z-score in experiment [7], in experiment [9] and in experiment [10] were 1.21, -0.277 and -0.0645, respectively. In experiment [8], the z-score is 6.7 (inactive).
With `CN(C)C(=O)[C@@]1(Cc2ccccc2CN=[N+]=[N-])N=C(c2ccc(OCCCO)cc2)O[C@H]1c1ccccc1N=[N+]=[N-]`, the composite z-score in experiment [1] was determined as 0.388; in experiment [2] it was 0.021; in [3] it was 0.0362; in experiment [4], 1.2; in experiment [5], 1.55; in [6] it was 1.88. In addition, the composite z-score in experiment [7] was determined as 1.25; in [9] it was 1.44; in experiment [10] it was 0.0071. The z-score in [8] was -1.34 (inactive).
Take `CC[C@@H]1O[Si](C(C)C)(C(C)C)c2c1cc(-c1cc(C)c(OC)c(C)c1)nc2-c1ccc(Oc2ccccc2)cc1`: the composite z-score in [1] is -0.119; in [2], -0.259; in [3], -0.0881; in experiment [4] it was -0.0323; in [5] it was 0.0131; in [6] it was 0.437. Moreover, the figures for the composite z-score in experiment [7], in experiment [9] and in [10] were -0.595, -0.0965 and 0.0808, respectively. The z-score in [8] is 0.838 (inactive).
Turning to `COc1cc2c(cc1O)C=[N+](Cc1sc3ccccc3c1Cl)CC2`, the composite z-score was 0.172 in experiment [1]; -0.0743 in experiment [2]; -0.0999 in experiment [3]; 0.1 in [4]; 1.06 in experiment [5]; -0.102 in [6]. Also, the composite z-score is 1.48 in experiment [7], -0.161 in experiment [9] and 0.0178 in [10]. Moreover, the z-score in experiment [8] was 0.432 (inactive).
Regarding `C=CC[C@]1(C(=O)N2CCCCC2)N=C(c2ccc(OCCCO)cc2)O[C@H]1c1ccccc1CN=[N+]=[N-]`, the composite z-score in [1] is -0.25; in [2], 0.516; in experiment [3] it was 0.238; in experiment [4] it was 0.546; in experiment [5], 1.42; in experiment [6], 1.17. In addition, the composite z-score is 1.24 in experiment [7], 0.907 in experiment [9] and -0.0699 in experiment [10]. Moreover, in experiment [8], the z-score is -1.08 (inactive).
`CN1C2C=C(CCCO)C(C3C(=O)N(C(N)=O)C(=O)C32)C1C1CC1` (stereo not given): the composite z-score was -0.263 in [1]; 0.416 in experiment [2]; -0.0959 in experiment [3]; -0.148 in experiment [4]; -0.536 in experiment [5]; 0.0343 in experiment [6]. In addition, the composite z-score is 0.949 in experiment [7], -0.57 in experiment [9] and 0.0274 in experiment [10]. The z-score in experiment [8] was 0.397 (inactive).
Regarding `COCCOC(=O)N1C(=O)[C@@]2(c3cc(C#CC4(O)CCCCCC4)ccc31)[C@H](C(=O)Nc1nc3ccccc3s1)[C@H]1C(=O)O[C@H](c3ccccc3)[C@H](c3ccccc3)N1[C@@H]2c1ccc(O)cc1`, the composite z-score in experiment [1] is -0.304; in experiment [2] it was 0.442; in [3] it was -0.0202; in [4], 0.539; in [5], 1.24; in experiment [6], 1.46. Also, the composite z-score in [7] worked out at 1.2; in [9], 1.47; in [10] it was 0.107. The z-score in [8] is 0.21 (inactive).

The values are drawn from PubChem BioAssay.
